AmpC detergent: qHTS Inhibitors of AmpC Beta-Lactamase (assay with detergent); P00811; AmpC hydrolysis of nitrocefin, absorbance 480 nm, 0.01% Triton; Potency, µM (series often up to 114 µM), for inactives: at the top dose activity change, negative = inhibition, actives largely listed as inhibitors; 0.041% of 370,000 active; AID 485294, 2010;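 further: 0% = no-compound wells and -100% = no-enzyme wells; nearly all actives have a fitted effect of over 25% in size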
Target sequence (P00811 whole entry, looked up): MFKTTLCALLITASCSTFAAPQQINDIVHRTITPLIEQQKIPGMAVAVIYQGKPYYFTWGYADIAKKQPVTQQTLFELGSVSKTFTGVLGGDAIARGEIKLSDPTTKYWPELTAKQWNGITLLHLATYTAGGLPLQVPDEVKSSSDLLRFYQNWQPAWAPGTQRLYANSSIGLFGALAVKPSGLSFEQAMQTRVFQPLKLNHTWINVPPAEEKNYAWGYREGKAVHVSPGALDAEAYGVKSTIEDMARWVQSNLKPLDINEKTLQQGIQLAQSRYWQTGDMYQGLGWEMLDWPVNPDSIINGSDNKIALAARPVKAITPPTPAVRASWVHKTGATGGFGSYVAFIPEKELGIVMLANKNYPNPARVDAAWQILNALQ
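AmpC (5.3 nM in the dispensed reagent) in 20 mM phosphate pH 7.0 with 0.01% (detergent screen) or 0.0001% Triton X-100 was preincubated with compounds for 15 min at room temperature. Nitrocefin was then added from an 800 uM solution, and hydrolysis was followed at 480 nm.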
Pf growth 96h: Primary qHTS for delayed death inhibitors of the malarial parasite plastid, 96 hour incubation; AID 504834, 2011; 6.9% of 320,000 active; Potency, µM (series often up to 28.7 µM), for inactives: top-dose activity change, negative = inhibition, most hits filed as inhibitors; P. falciparum luciferase reporter growth, 96 h; further: on the % scale 0 is the no-effect control and ±100 the full control effect
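Luminescence readout: decreased luciferase signal marks inhibited growth of reporter-expressing P. falciparum in infected red cells (2% hematocrit, 0.05% parasitemia final), exposed to compound two generations (96 h, 37 C, 5% CO2).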
Sm TGR inh: qHTS Assay for the Inhibitors of Schistosoma Mansoni Peroxiredoxins. purified TGR, DTNB reduction, TNB absorbance 405 nm. Schistosoma mansoni thioredoxin glutathione reductase (TGR), Q962Y6. Potency, µM (highest dose often 114 µM), without a hit: at the highest dose activity change, negative = inhibition, most hits filed as inhibitors. 3% of 360,000 active. AID 485364, 2010; further: on the % scale 0 is the no-effect control and ±100 the full control effect; nearly all actives have a fitted effect of over 60% in size
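TGR 20 nM + NADPH 100 uM (dispensed conc.), cpd preinc 15 min RT; start with NADPH (500 uM addition) then DTNB (15 mM addition). Kinetic TNB absorbance, 405 nm filter. Four-parameter Hill fit across titration.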
SARS PLpro yeast: qHTS of Yeast-based Assay for SARS-CoV PLP. S. cerevisiae expressing SARS-CoV PLpro, growth rescue. Potency, µM (doses to about 32.9 µM), for inactives: at the top dose activity, positive = growth rescue, hits mostly activators. 0.19% of 330,000 active; calls by dose curve; further: 0% is about no effect; nearly all actives have a fitted effect of over 55% in size
AmpC inh no detg: qHTS Inhibitors of AmpC Beta-Lactamase (assay without detergent); P00811; AmpC nitrocefin hydrolysis, absorbance 480 nm, 0.0001% Triton; Potency, µM (series often up to 57.1 µM), inactives show at the highest dose activity change, negative = inhibition, most hits filed as inhibitors; 0.52% of 330,000 active; AID 485341, 2010;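 further: plate controls were no compound for no effect and no enzyme for full effect; nearly all actives have a fitted effect of over 20% in size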
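AmpC (5.3 nM in the dispensed reagent) in 20 mM phosphate pH 7.0 with 0.01% (detergent screen) or 0.0001% Triton X-100 was preincubated with compounds for 15 min at room temperature. Nitrocefin was then added from an 800 uM solution, and hydrolysis was followed at 480 nm.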
Pf growth 48h: Primary qHTS for delayed death inhibitors of the malarial parasite plastid, 48 hour incubation; P. falciparum luciferase growth in erythrocytes, 48 h; Potency, µM (doses to about 28.7 µM), for inactives: at the top dose activity change, negative = inhibition, most hits filed as inhibitors; 5.9% of 310,000 active; AID 504832, 2011; further: on the % scale 0 is the no-effect control and ±100 the full control effect
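Luciferase-expressing parasites in RBCs, 2% Hct / 0.1% parasitemia final; RPMI 1640 + 0.5% Albumax; 37 C, 5% CO2, one generation; luminescence read-out, lower signal = inhibition.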
* hit, by the source's call; ? = inconclusive; . = no result given; ! = not confirmed by another sample; [ ] = remark or other dose. In the library only some 12% were active in any assay of this set; here they are far more common. Unless noted, the call rests on the fitted dose curve; in most records, active means well fitted curve in the direction sought with a large enough effect; inconclusive means small, poorly fitted or top-dose-only effect, or another doubt; inactive means no such curve, though single readings can be large; an effect the other way counts as inactive or inconclusive. Potency means the concentration at half of the fitted maximal effect.

SMILES	AmpC detergent	Pf growth 96h	Sm TGR inh	SARS PLpro yeast	AmpC inh no detg	Pf growth 48h
Cc1ccc(OC(=O)COc2ccccc2C)cc1	3%	15%	-4%	0%	-20%	-2%
O=C(O)c1cc([N+](=O)[O-])ccc1Nc1ccccc1	-12%	10µM*	-12%	-3%	-17%	13%
COc1ccc(OC)c(NS(=O)(=O)c2c(C(=O)N3CCCCCC3)c(C)n(C)c2C)c1	-8%	37%	-6%	11%	90%	-28%
COc1ccc(CCNC(=O)c2c[nH]c3ccc(F)cc3c2=O)cc1OC	-3%	0%	-8%	.	64%	12µM*
Cn1c(SCC(=O)Nc2ccc(C(N)=O)cc2)nc2c(c1=O)SCC2	6%	-2%	-18%	3%	1%	5%
Cc1nc(NC(=O)c2ccccc2)sc1-c1csc(Nc2ccc(F)cc2)n1	0%	3.7µM*	-33%	9%	-31%	?
COc1ccc(Nc2nc(NCC3CCCO3)c3ccccc3n2)c(OC)c1 (stereo unspecified)	-2%	44%	.	0%	-4%	?
COc1ccc(CN(C)C(=O)c2cc(-c3ccccc3)nc3ccc(C)cc23)c(OC)c1OC	10%	?	-20%	-11%	120%	8.3µM*
CC(=C/C(=O)O)/C=C/c1ccc(Cl)o1	-2%	2%	0%	-2%	-12%	16%
CN(C)N1C(N)=C(C#N)C(c2cccnc2)C2=C1CCCC2=O (stereo unspecified)	-1%	13µM*	?	6%	-14%	-17%
COc1ccc(NC(=O)CSc2nc3ccccc3nc2N2CCOCC2)cc1	?	-11%	5%	14%	25%	-23%
Cc1ccccc1N(C)S(=O)(=O)c1nnc(NC(=O)c2ccco2)s1	-3%	?	25µM*!	-3%	?	19%
Cc1ccc(NC(=O)Cn2nnc(C(=O)NCc3ccco3)c2N)cc1	-6%	0%	-11%	2%	-29%	.
CCC(CC)C(=O)NCCc1cc2c(OC)ccc(OC)c2[nH]c1=O	-1%	-4%	5%	-1%	-20%	34%
COc1ccc(CCNC(=O)c2ccc3c(c2)N(Cc2ccccc2)CCS3)cc1OC	1%	?	0%	1%	31%	-24%
Cc1nc2ccccc2c(=O)n1NC(=O)c1ccc(F)cc1Cl	?	9.3µM*	-5%	0%	-16%	7%
Cc1ccc(NC2CCCN(C(=O)c3ccc(-n4ccnc4)cc3)C2)cc1C (stereo unspecified)	1%	?	5%	-7%	122%	?
COc1cccc(NS(=O)(=O)c2ccc3[nH]cc(C(=O)NCCc4ccc(C)cc4)c(=O)c3c2)c1	-13%	12µM*	-7%	0%	6.3µM*	?
COc1cc(SC)ccc1C(=O)Nc1nc2ccccc2[nH]1	?	0.17µM*	-14%	-79%	-8%	?
O=C(/C=C/c1cccc(C(F)(F)F)c1)Nc1cccc(C(F)(F)F)c1	5%	?	-29%	-41%	-48%	7.4µM*
S=C(Nc1ccc(Oc2ccc(NC(=S)NC3CCCCC3)cc2)cc1)NC1CCCCC1	-3%	0%	2%	11µM*	-19%	?
CC(CC(=O)N1CCN(c2ccccc2)CC1)S(=O)(=O)c1ccc2c(c1)NC(=O)CO2 (stereo unspecified)	-6%	5.9µM*	-2%	-2%	27%	-5%
CC(=O)Nc1ccc(NC(=O)c2cnn(-c3ccccc3)c2C2CCN(C(=O)OC(C)(C)C)CC2)cc1	1%	.	5µM*	.	.	.
Cc1cc(C(=O)OC(C(=O)Nc2cccc(C(F)(F)F)c2)c2ccccc2)c(C)o1 (stereo unspecified)	?	5.2µM*	-16%	1%	-28%	9.3µM*
CC(OC(=O)CN1C(=O)c2ccccc2C1=O)C(=O)N(C)c1ccccc1 (stereo unspecified)	-19%	23%	5%	2%	-3%	-22%
CCCCCc1ccc(OCCOCCn2c[n+](C)c3ccccc32)c(CCCCC)c1	-5%	-20%[1.15 µM]	-9%	-18%	243%	2.9µM*
O=C1CC(SC2=NCCS2)C(=O)N1c1ccc(Br)cc1 (stereo unspecified)	-10%	7%	56µM*	-14%	-54%	4%

Assay outcomes from PubChem BioAssay.
